# In article PMC11006913:
# Substitutions are numbered along the chain they refer to.
# What was measured:
# Assay in all cases: PBM; 200 nM protein, PBS
# Conditions in all cases: dsDNA, one strand shown
# HOXA7 [1] = target: HOXA7 (Homo sapiens, UniProt P31268 116-202)
# HOXA7 [2] = target: HOXA7 (Homo sapiens, UniProt P31268 116-202, W177C)
# HOXC10 [3] = target: HOXC10 (Homo sapiens, UniProt Q9NYD6 254-340)
# HOXD13 [4] = target: HOXD13 (Homo sapiens, UniProt P35453 263-343, T313R)
# HOXD13 [5] = target: HOXD13 (Homo sapiens, UniProt P35453 263-343)
# Sequence of HOXD13 (Homo sapiens, UniProt P35453 263-343) (P35453 263-343): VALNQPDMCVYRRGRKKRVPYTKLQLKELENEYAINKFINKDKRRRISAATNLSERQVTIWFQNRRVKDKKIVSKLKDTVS
# HOXC10 [6] = target: HOXC10 (Homo sapiens, UniProt Q9NYD6 254-340, K271E)
# Sequence of HOXC10 (Homo sapiens, UniProt Q9NYD6 254-340, K271E) (Q9NYD6 254-340 K271E): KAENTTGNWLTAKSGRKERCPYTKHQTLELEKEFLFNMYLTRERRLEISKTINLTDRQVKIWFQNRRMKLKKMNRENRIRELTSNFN
# HOXD13 [7] = target: HOXD13 (Homo sapiens, UniProt P35453 263-343, T313A)
# Sequence of HOXD13 (Homo sapiens, UniProt P35453 263-343, T313A) (P35453 263-343 T313A): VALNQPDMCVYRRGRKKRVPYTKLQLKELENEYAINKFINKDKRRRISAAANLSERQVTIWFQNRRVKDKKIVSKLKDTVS
# HOXB6 [8] = target: HOXB6 (Homo sapiens, UniProt P17509 132-218, K202E)
# Sequence of HOXB6 (Homo sapiens, UniProt P17509 132-218, K202E) (P17509 132-218 K202E): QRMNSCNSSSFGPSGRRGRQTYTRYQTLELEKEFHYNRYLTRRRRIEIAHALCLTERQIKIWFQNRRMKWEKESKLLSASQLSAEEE
# PROP1 [9] = target: PROP1 (Homo sapiens, UniProt O75360 56-141)
# Sequence of PROP1 (Homo sapiens, UniProt O75360 56-141) (O75360 56-141): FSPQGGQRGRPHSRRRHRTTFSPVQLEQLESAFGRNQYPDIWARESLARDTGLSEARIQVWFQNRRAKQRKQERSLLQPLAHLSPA
# PROP1 [10] = target: PROP1 (Homo sapiens, UniProt O75360 56-141, R99H)
# Sequence of PROP1 (Homo sapiens, UniProt O75360 56-141, R99H) (O75360 56-141 R99H): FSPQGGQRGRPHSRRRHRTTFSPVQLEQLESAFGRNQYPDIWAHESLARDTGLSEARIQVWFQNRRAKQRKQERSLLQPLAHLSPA
# PROP1 [11] = target: PROP1 (Homo sapiens, UniProt O75360 56-141, F88S)
# Sequence of PROP1 (Homo sapiens, UniProt O75360 56-141, F88S) (O75360 56-141 F88S): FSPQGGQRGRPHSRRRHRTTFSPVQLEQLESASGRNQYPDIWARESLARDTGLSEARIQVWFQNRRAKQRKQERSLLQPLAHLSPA
# HOXB6 [12] = target: HOXB6 (Homo sapiens, UniProt P17509 132-218)
# Sequence of HOXB6 (Homo sapiens, UniProt P17509 132-218) (P17509 132-218): as the sequence (P17509 132-218 K202E) above, with E71K counted along it
# PAX4 [13] = target: T1, PAX4 (Homo sapiens, UniProt O43316 9-242, R200K)
# T1 sequence: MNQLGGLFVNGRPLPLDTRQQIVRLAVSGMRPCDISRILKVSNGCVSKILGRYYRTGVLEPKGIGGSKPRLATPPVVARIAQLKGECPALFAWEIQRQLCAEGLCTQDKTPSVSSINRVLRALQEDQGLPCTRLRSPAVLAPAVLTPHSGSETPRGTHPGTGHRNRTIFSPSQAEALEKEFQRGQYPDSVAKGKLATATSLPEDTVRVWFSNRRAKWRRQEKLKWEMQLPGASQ
# PRRX1 [14] = target: PRRX1 (Homo sapiens, UniProt P54821 80-166, F113S)
# Sequence of PRRX1 (Homo sapiens, UniProt P54821 80-166, F113S) (P54821 80-166 F113S): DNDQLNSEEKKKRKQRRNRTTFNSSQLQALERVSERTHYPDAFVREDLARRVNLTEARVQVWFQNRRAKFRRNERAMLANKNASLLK
# PAX4 [15] = target: T2, PAX4 (Homo sapiens, UniProt O43316 9-242)
# T2 sequence: T1 sequence with K192R
# PAX4 [16] = target: T3, PAX4 (Homo sapiens, UniProt O43316 9-242, R200Q)
# T3 sequence: T1 sequence with K192Q
# PAX4 [17] = target: T4, PAX4 (Homo sapiens, UniProt O43316 9-242, F177V)
# T4 sequence: T1 sequence with F169V, K192R
# PAX4 [18] = target: T5, PAX4 (Homo sapiens, UniProt O43316 9-242, F177Y)
# T5 sequence: T1 sequence with F169Y, K192R
# PAX4 [19] = target: T6, PAX4 (Homo sapiens, UniProt O43316 9-242, R227W)
# T6 sequence: T1 sequence with K192R, R219W
# PRRX1 [20] = target: PRRX1 (Homo sapiens, UniProt P54821 80-166)
# Sequence of PRRX1 (Homo sapiens, UniProt P54821 80-166) (P54821 80-166): as the sequence (P54821 80-166 F113S) above, with S34F counted along it
# ALX4 = ALX4 (Homo sapiens, UniProt Q9H161 200-286, Q225E)
# Sequence of ALX4 (Q9H161 200-286 Q225E): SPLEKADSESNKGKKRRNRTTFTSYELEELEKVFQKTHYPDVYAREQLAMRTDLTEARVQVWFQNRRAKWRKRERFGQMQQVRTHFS
# HOXC9 = HOXC9 (Homo sapiens, UniProt P31274 178-260, R222W)
# Sequence of HOXC9 (P31274 178-260 R222W): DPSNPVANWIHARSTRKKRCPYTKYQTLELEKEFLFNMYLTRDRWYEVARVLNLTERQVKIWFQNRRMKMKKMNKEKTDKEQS
# ALX3 [21] = target: ALX3 (Homo sapiens, UniProt O95076 139-225, N203Q)
# Sequence of ALX3 (Homo sapiens, UniProt O95076 139-225, N203Q) (O95076 139-225 N203Q): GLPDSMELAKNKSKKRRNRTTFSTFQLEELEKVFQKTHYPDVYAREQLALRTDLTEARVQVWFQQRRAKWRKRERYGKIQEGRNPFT
# NKX2-6 [22] = target: T7, NKX2-6 (Homo sapiens, UniProt A6NCS4 118-204)
# T7 sequence: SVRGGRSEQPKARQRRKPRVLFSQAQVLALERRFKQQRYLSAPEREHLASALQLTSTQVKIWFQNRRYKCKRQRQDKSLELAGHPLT
# ALX3 [23] = target: ALX3 (Homo sapiens, UniProt O95076 139-225)
# Sequence of ALX3 (Homo sapiens, UniProt O95076 139-225) (O95076 139-225): as the sequence (O95076 139-225 N203Q) above, with Q65N counted along it
# ALX3 [24] = target: ALX3 (Homo sapiens, UniProt O95076 139-225, L168Q)
# Sequence of ALX3 (Homo sapiens, UniProt O95076 139-225, L168Q) (O95076 139-225 L168Q): as the sequence (O95076 139-225 N203Q) above, with L30Q, Q65N counted along it
# NKX2-6 [25] = target: T8, NKX2-6 (Homo sapiens, UniProt A6NCS4 118-204, F151L)
# T8 sequence: T7 sequence with F34L
# ALX3 [26] = target: ALX3 (Homo sapiens, UniProt O95076 139-225, L168V)
# Sequence of ALX3 (Homo sapiens, UniProt O95076 139-225, L168V) (O95076 139-225 L168V): as the sequence (O95076 139-225 N203Q) above, with L30V, Q65N counted along it
# ALX3 [27] = target: ALX3 (Homo sapiens, UniProt O95076 139-225, N203S)
# Sequence of ALX3 (Homo sapiens, UniProt O95076 139-225, N203S) (O95076 139-225 N203S): as the sequence (O95076 139-225 N203Q) above, with Q65S counted along it
# Sequence of HOXA7 (Homo sapiens, UniProt P31268 116-202, W177C) (P31268 116-202 W177C): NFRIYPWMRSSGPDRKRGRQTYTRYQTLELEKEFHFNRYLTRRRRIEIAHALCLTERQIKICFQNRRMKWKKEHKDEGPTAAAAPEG
# Sequence of HOXC10 (Homo sapiens, UniProt Q9NYD6 254-340) (Q9NYD6 254-340): as the sequence (Q9NYD6 254-340 K271E) above, with E18K counted along it
# Sequence of HOXA7 (Homo sapiens, UniProt P31268 116-202) (P31268 116-202): as the sequence (P31268 116-202 W177C) above, with C62W counted along it
# Sequence of HOXD13 (Homo sapiens, UniProt P35453 263-343, T313R) (P35453 263-343 T313R): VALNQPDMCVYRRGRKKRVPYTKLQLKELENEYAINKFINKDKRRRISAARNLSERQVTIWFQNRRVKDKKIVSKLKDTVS
sequence,measurement,setting,value
CACCTACG,binding signal,HOXA7 [1],"8.56 upbm affinity estimate (log intensity, higher = more binding, comparable within an allelic series)"
same,binding signal,HOXA7 [2],"8.57 upbm affinity estimate (log intensity, higher = more binding, comparable within an allelic series)"
CCAGAGGA,binding signal,HOXA7 [1],"8.4 upbm affinity estimate (log intensity, higher = more binding, comparable within an allelic series)"
same,binding signal,HOXA7 [2],"8.47 upbm affinity estimate (log intensity, higher = more binding, comparable within an allelic series)"
AAGGACTG,binding signal,HOXA7 [1],"8.44 upbm affinity estimate (log intensity, higher = more binding, comparable within an allelic series)"
same,binding signal,HOXA7 [2],"8.4 upbm affinity estimate (log intensity, higher = more binding, comparable within an allelic series)"
CAAATAAA,binding signal,HOXC10 [3],"11.4 upbm affinity estimate (log intensity, higher = more binding, comparable within an allelic series)"
CTTTATTA,binding signal,HOXC10 [3],"12.2 upbm affinity estimate (log intensity, higher = more binding, comparable within an allelic series)"
same,binding signal,HOXD13 [4],"10.6 upbm affinity estimate (log intensity, higher = more binding, comparable within an allelic series)"
same,binding signal,HOXD13 [5],"11.8 upbm affinity estimate (log intensity, higher = more binding, comparable within an allelic series)"
same,binding signal,HOXC10 [6],"11.7 upbm affinity estimate (log intensity, higher = more binding, comparable within an allelic series)"
same,binding signal,HOXD13 [7],"11.5 upbm affinity estimate (log intensity, higher = more binding, comparable within an allelic series)"
GGGGGGAA,binding signal,HOXC10 [3],"10 upbm affinity estimate (log intensity, higher = more binding, comparable within an allelic series)"
same,binding signal,HOXB6 [8],"9 upbm affinity estimate (log intensity, higher = more binding, comparable within an allelic series)"
same,binding signal,HOXC10 [6],"9.95 upbm affinity estimate (log intensity, higher = more binding, comparable within an allelic series)"
same,binding signal,PROP1 [9],"6.74 upbm affinity estimate (log intensity, higher = more binding, comparable within an allelic series)"
same,binding signal,PROP1 [10],"6.57 upbm affinity estimate (log intensity, higher = more binding, comparable within an allelic series)"
same,binding signal,PROP1 [11],"6.2 upbm affinity estimate (log intensity, higher = more binding, comparable within an allelic series)"
same,binding signal,HOXB6 [12],"9.07 upbm affinity estimate (log intensity, higher = more binding, comparable within an allelic series)"
CGCCCCCG,binding signal,HOXC10 [3],"10 upbm affinity estimate (log intensity, higher = more binding, comparable within an allelic series)"
same,binding signal,PAX4 [13],"9.05 upbm affinity estimate (log intensity, higher = more binding, comparable within an allelic series)"
same,binding signal,PRRX1 [14],"9.19 upbm affinity estimate (log intensity, higher = more binding, comparable within an allelic series)"
same,binding signal,PAX4 [15],"9.27 upbm affinity estimate (log intensity, higher = more binding, comparable within an allelic series)"
same,binding signal,HOXB6 [8],"8.93 upbm affinity estimate (log intensity, higher = more binding, comparable within an allelic series)"
same,binding signal,HOXD13 [4],"9.18 upbm affinity estimate (log intensity, higher = more binding, comparable within an allelic series)"
same,binding signal,PAX4 [16],"9.26 upbm affinity estimate (log intensity, higher = more binding, comparable within an allelic series)"
same,binding signal,HOXD13 [5],"9.19 upbm affinity estimate (log intensity, higher = more binding, comparable within an allelic series)"
same,binding signal,PAX4 [17],"9.01 upbm affinity estimate (log intensity, higher = more binding, comparable within an allelic series)"
same,binding signal,HOXC10 [6],"9.94 upbm affinity estimate (log intensity, higher = more binding, comparable within an allelic series)"
same,binding signal,PAX4 [18],"8.92 upbm affinity estimate (log intensity, higher = more binding, comparable within an allelic series)"
same,binding signal,HOXD13 [7],"9.4 upbm affinity estimate (log intensity, higher = more binding, comparable within an allelic series)"
same,binding signal,PAX4 [19],"9.12 upbm affinity estimate (log intensity, higher = more binding, comparable within an allelic series)"
same,binding signal,PRRX1 [20],"9.18 upbm affinity estimate (log intensity, higher = more binding, comparable within an allelic series)"
same,binding signal,HOXB6 [12],"8.91 upbm affinity estimate (log intensity, higher = more binding, comparable within an allelic series)"
CCAATAAA,binding signal,HOXC10 [3],"12.1 upbm affinity estimate (log intensity, higher = more binding, comparable within an allelic series)"
same,binding signal,ALX4,"11.4 upbm affinity estimate (log intensity, higher = more binding, comparable within an allelic series)"
same,binding signal,HOXD13 [4],"11.1 upbm affinity estimate (log intensity, higher = more binding, comparable within an allelic series)"
same,binding signal,HOXD13 [5],"12.4 upbm affinity estimate (log intensity, higher = more binding, comparable within an allelic series)"
same,binding signal,HOXC10 [6],"11.3 upbm affinity estimate (log intensity, higher = more binding, comparable within an allelic series)"
same,binding signal,HOXD13 [7],"12.2 upbm affinity estimate (log intensity, higher = more binding, comparable within an allelic series)"
same,binding signal,HOXC9,"11.1 upbm affinity estimate (log intensity, higher = more binding, comparable within an allelic series)"
GATGTTAA,binding signal,HOXC10 [3],"10.8 upbm affinity estimate (log intensity, higher = more binding, comparable within an allelic series)"
CCCCCAGG,binding signal,HOXC10 [3],"10.1 upbm affinity estimate (log intensity, higher = more binding, comparable within an allelic series)"
same,binding signal,ALX3 [21],"7.76 upbm affinity estimate (log intensity, higher = more binding, comparable within an allelic series)"
same,binding signal,NKX2-6 [22],"9.38 upbm affinity estimate (log intensity, higher = more binding, comparable within an allelic series)"
same,binding signal,HOXC10 [6],"10.1 upbm affinity estimate (log intensity, higher = more binding, comparable within an allelic series)"
same,binding signal,ALX3 [23],"7.79 upbm affinity estimate (log intensity, higher = more binding, comparable within an allelic series)"
same,binding signal,ALX3 [24],"7.67 upbm affinity estimate (log intensity, higher = more binding, comparable within an allelic series)"
same,binding signal,NKX2-6 [25],"9.1 upbm affinity estimate (log intensity, higher = more binding, comparable within an allelic series)"
same,binding signal,ALX3 [26],"7.72 upbm affinity estimate (log intensity, higher = more binding, comparable within an allelic series)"
same,binding signal,ALX3 [27],"7.71 upbm affinity estimate (log intensity, higher = more binding, comparable within an allelic series)"
